The list is not random: actives were taken first. Their share in the collection is about 1.7%.
PrPC surface inh = inhibitors of human cell surface prion protein PrPC, primary screen, cell-based, TR-FRET; TR-FRET read-out; Major prion protein (Homo sapiens), P04156; inhibition, % at 13.8 µM; 370,000 compounds, 0.43% hits; in the data active means inhibition above about 24%; further: 0% = median of the test wells and 100% = reference compound wells
PfHsp40 yeast = rescue of yeast from PfHsp40 toxicity, primary screen, S. cerevisiae, ATP luminescence | S. cerevisiae expressing PfHsp40, growth rescue | growth rescue, % at 12.5 µM | 340,000 compounds, 0.68% hits | AID 504582, 2011; in the data active means growth rescue above about 28%, passing the limit was not always enough;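 further: yeast W303a lacking pdr1 and pdr3 grown in galactose medium; growth measured after three days at 30 °C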
BJeLR viability = MLPCN primary cell-based screen for lethality selective to Ras in HRASV12 cells; BJeLR (HRASV12) viability, CellTiter-Glo ATP luminescence, 48 h; inhibition, % (concentration not given with the values); 300,000 compounds, 0.17% hits; AID 1554, 2009; in the data active means inhibition above about 50%
Yp Topo-I inh = Yersinia pestis topoisomerase I inhibitors, primary screen, biochemical, cleavage product accumulation, plate reader, single point; DNA topoisomerase I (Yersinia pestis CO92); Y. pestis Topo-I cleavage product accumulation; activity, % at 10 µM; 360,000 compounds, 0.064% hits; AID 504884, 2011; in the data active means activity above about 50%, passing the limit was not always enough
SSB-PriA inh = inhibitors of Klebsiella pneumoniae PriA binding to SSB C-terminal tail, primary screen, biochemical, AlphaScreen; 430,000 compounds, 0.6% hits; AlphaScreen SSBct-PriA binding, biotinylated peptide; inhibition, % at 33 µM; AID 1272365, 2023; PriA–SSB C-terminal tail interaction (Klebsiella pneumoniae); in the data active means inhibition mostly above about 37%, no sharp cut-off; inactive means mostly below about 20%;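 further: plate controls were negative control peptide for no effect and reference peptide for full effect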
PrP 5UTR inh = inhibition of PrP 5' UTR reporter expression; cell-based PrP 5' UTR mRNA reporter, plate reader; inhibition, % (concentration not given with the values); 340,000 compounds, 0.35% hits; in the data active means inhibition above about 52%; further: 0 = median of the neutral control wells
* marks the source's active call; other numbers are inactive results; / = not tested or not shown.

SMILES	PrPC surface inh	PfHsp40 yeast	BJeLR viability	Yp Topo-I inh	SSB-PriA inh	PrP 5UTR inh
CCc1nnc(NC(=O)c2ccccc2Cl)s1	/	/	/	/	-4	/
CCc1nnc(NC(=O)c2ccc(S(=O)(=O)N(CC)Cc3ccccc3)cc2)o1	9	172*	-2	-5	-16	-6
CN1CCCc2cc(CCNC(=O)NCc3ccccc3)ccc21	/	/	/	/	29	/
CCc1ccc(N2C(=O)C3N=NN(c4ccccc4)C3C2=O)cc1 (stereo not given)	/	/	/	/	-8	/
O=C(Nc1ccccc1-c1cn2ccsc2n1)c1ccc2nsnc2c1	/	/	/	/	0	/
CCOC(=O)c1c(C)n(C)c2ccc(OC(=O)c3cc([N+](=O)[O-])cc([N+](=O)[O-])c3)cc12	/	/	/	/	-6	/
CCOC(=O)CCC(=O)NNC(=O)c1cccn(Cc2ccc(Cl)c(Cl)c2)c1=O	/	/	/	/	-13	/
COc1ccc(CC(=O)Nc2ccc3c(c2)CN(C(=O)C2CC2)CC3)cc1OC	/	/	/	/	-7	/
COC(=O)c1cn(-c2ccccc2)nc1-c1ccncc1	-3	-1	-5	2	-16	-28
Cc1cc(C(=O)N2CCC(C)CC2)on1	9	-1	0	-7	-4	11
CCCCCCCCOc1ccc(-c2nnc(CCCCCCC)s2)cc1	/	/	/	/	-16	/
COc1ccc(NC(=O)c2ccccc2NS(=O)(=O)c2ccc(C)cc2)c([N+](=O)[O-])c1	12	0	-10	-1	53*	-13
COc1cccc(Nc2nc(-c3ccccc3O)nc3ccccc23)c1	0	1	-4	-6	-16	-14
O=C(NCCCn1ccnc1)Nc1cccc(Cl)c1	2	1	-8	5	74*	-22
O=C(O)c1nn(CCOc2cccc(Cl)c2)c(=O)c2ccccc12	7	1	0	-1	-4	-17
Oc1ccc(/C=N/N(Cc2ccccc2)c2ccccc2)c(O)c1O	-2	42*	6	-18	/	-28
O=C(Cc1ccccc1)Nc1ccc(-c2ccc3nnc(-c4ccccn4)n3n2)cc1	/	/	/	/	95*	/
Cc1cc(OC2CN(C(=O)c3ccc(F)cc3Cl)C2)cc(=O)o1	/	/	/	/	-15	/
O=C(Cn1ncccc1=O)N1CCN(c2ccc(-c3ccccn3)nn2)CC1	/	/	/	/	130*	/
CCOc1ccccc1NC(=O)c1c[nH]c(=O)n(Cc2ccccc2Cl)c1=O	/	/	/	/	-12	/
Cc1cc(-c2nnc(NC(=O)Cc3ccc(S(C)(=O)=O)cc3)o2)n(C)n1	/	/	/	/	43*	/
Cc1ccc(C)n1-c1ccc(N2CCOCC2)c([N+](=O)[O-])c1	-13	-2	-2	-5	13	-29
COc1ccc(N2CC(C(=O)Nc3cc(-c4cccs4)nn3-c3nc(C)cc(=O)[nH]3)CC2=O)cc1 (stereo not given)	/	/	/	/	-7	/
CC(C)Sc1nc(N2CCCC2)c2cnn(CCNC(=O)Cc3ccc(F)cc3)c2n1	/	/	/	/	-7	/
COc1c(C(CC(C)C)OC(C)=O)ccc2c1C(=O)OCc1cc(C)cc(O)c1O2 (stereo not given)	19	161*	14	28	2	-7
SMILES	PrPC surface inh	PfHsp40 yeast	BJeLR viability	Yp Topo-I inh	SSB-PriA inh	PrP 5UTR inh
Oc1c(C(Nc2nc3ccccc3s2)c2ccco2)ccc2cccnc12 (stereo not given)	25*	-1	-4	3	14	3
Cc1ccc(S(=O)(=O)N2[C@@H](c3ccccc3)C(C(=O)O)=CC[C@H]2c2ccc(C(C)C)cc2)cc1	5	133*	/	4	9	-23
CCOC(=O)c1c(-c2ccc(C)c(C)c2)csc1NC(=O)CN1CCN(C)CC1	/	/	/	/	13	/
CCN(CC)C(=O)C1CC(=O)N(c2ccc(F)c(Cl)c2)C1 (stereo not given)	1	40*	-2	-2	-22	-19
O=c1c(Cl)c[nH]cc1Cl	/	/	/	/	-7	/
COC(CN)c1ccccc1C (stereo not given)	/	/	/	/	-22	/
O=C(CCSc1nnc(-c2ccncc2)o1)Nc1ccc(Cl)cc1	13	197*	-2	1	-9	-13
CCCCCCC(=O)Oc1cccc(C2=CC(=O)CC(C)(C)C2=O)c1	-2	/	/	55*	/	/
COc1cccc(C(=O)Nc2c(C)nc3c(C)cccn3c2=O)c1	/	/	/	/	-5	/
O=C(CN1C(=O)CCC1=O)Nc1nc(-c2ccccn2)cs1	6	1	-3	-4	51*	-30
COc1cccc2sc(N(CCCn3ccnc3)C(=O)c3ccco3)nc12	/	/	/	/	57*	/
